Rows were chosen to be rich in hits. Some 0.52% of all compounds tested hit in one or more screens of this group.
GCN5L2 inh: blocks human GCN5L2 histone acetyltransferase; Potency, µM (top dose mostly 58.9 µM), without a hit: top-dose activity change, negative = inhibition, most hits filed as inhibitors; GCN5L2 HAT assay, ThioGlo1 CoA-SH fluorescence; hit rate 0.21% among 390,000; AID 504327; also: % is scaled to controls: 0 for no effect and ±100 for the full control effect
Target sequence (Q92830 whole entry, looked up): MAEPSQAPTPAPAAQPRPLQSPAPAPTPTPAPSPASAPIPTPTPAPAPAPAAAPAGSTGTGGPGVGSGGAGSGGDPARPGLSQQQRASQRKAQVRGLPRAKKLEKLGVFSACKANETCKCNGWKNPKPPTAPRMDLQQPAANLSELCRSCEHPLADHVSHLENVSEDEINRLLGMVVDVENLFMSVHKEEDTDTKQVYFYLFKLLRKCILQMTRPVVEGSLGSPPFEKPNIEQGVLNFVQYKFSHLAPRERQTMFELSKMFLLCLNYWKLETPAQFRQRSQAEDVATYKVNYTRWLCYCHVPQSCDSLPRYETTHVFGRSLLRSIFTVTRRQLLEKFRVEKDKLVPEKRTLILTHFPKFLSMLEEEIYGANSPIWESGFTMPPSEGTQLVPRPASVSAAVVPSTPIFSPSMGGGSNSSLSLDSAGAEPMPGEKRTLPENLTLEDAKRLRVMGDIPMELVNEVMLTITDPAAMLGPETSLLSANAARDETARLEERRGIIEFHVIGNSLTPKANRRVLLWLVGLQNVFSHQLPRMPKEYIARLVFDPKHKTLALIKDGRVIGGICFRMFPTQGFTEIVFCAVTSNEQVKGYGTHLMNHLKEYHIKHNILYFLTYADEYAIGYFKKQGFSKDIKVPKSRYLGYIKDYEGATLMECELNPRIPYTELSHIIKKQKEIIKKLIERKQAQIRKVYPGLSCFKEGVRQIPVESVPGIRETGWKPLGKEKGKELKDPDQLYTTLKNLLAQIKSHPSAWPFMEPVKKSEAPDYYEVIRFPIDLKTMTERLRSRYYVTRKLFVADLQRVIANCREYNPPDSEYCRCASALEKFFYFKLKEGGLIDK
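GCN5L2 (20 nM) in 50mM HEPES pH 7.5, 0.1mM EDTA, 0.01% Tween-20 preincubated 15 min with compounds at room temperature. Reaction started with H3(1-25) 75uM, acetyl-CoA 70uM, ThioGlo1 50uM; CoA-thiol fluorescence (Ex340/Em540) read at 0 and 20 min.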
GLS inhibitor: inhibitors of human glutaminase (GLS). O94925. GLS enzymatic activity, qHTS titration. Potency, µM (highest dose often 45.5 µM), without a hit: at the top dose activity change, negative = inhibition, usual class: inhibitors. hit rate 0.21% among 410,000. AID 624170; also: % is scaled to controls: 0 for no effect and ±100 for the full control effect
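Human kidney-isoform GLS in 45 mM KH2PO4 pH 8.2, 0.02% Tween-20, with compound, started with 1mM L-Glutamine (added stock). Glutamate oxidase/HRP/Amplex red coupled fluorescence read at start and after 30 min at RT.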
PGK inhibitor: blocks T. brucei phosphoglycerate kinase; P07378; PGK/GAPDH coupled, Kinase-Glo luminescence, 60 min; Potency, µM (series often up to 57.5 µM), without a hit: at the highest dose activity change, negative = inhibition, hits mostly inhibitors; hit rate 0.043% among 380,000; also: % is scaled to controls: 0 for no effect and ±100 for the full control effect; nearly all actives have a fitted effect of over 60% in size
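Recombinant glycosomal PGK reaction used 1,3-bisphosphoglycerate generated in-well by GAPDH (100nM final) in 100mM TEA pH 7.6, 5mM MgCl2, 0.01% Tween-20. After 60 minutes at room temperature, ATP was read by Kinase-Glo Plus luminescence end-point.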
Tb PFK inh-1: blocks T. brucei phosphofructokinase. T. brucei PFK, ADP-Glo luminescence. Potency, µM (top dose mostly 57.5 µM), for the others: at the highest dose activity, negative = inhibition, usual class: inhibitors. hit rate 0.17% among 330,000;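 also: 0% = uninhibited 1x PFK enzyme wells and -100% = no-enzyme wells; nearly all actives have a fitted effect of over 60% in size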
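Compounds were pin-transferred as a titration series up to 57 uM into substrate buffer (0.5 mM F6P, 0.1 mM ATP, pH 8.0), then 1.25 nM PFK was added and reactions ran 45 min before ADP-Glo detection.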
USP2a inh: blocks human ubiquitin-specific protease USP2a; O75604; USP2 core, Ub-CHOP2 coupled fluorogenic reporter, 485/531; Potency, µM (highest dose often 38.3 µM), inactives show at the top dose activity change, negative = inhibition, usual class: inhibitors; hit rate 0.01% among 330,000; AID 463254;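 also: plate controls were DMSO wells for no effect and full inhibition by NEM control for full effect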
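USP2 core (10nM final) preincubated 30min RT with compound in 20mM Tris-HCl pH 8.0, 2mM CaCl2, 2mM beta-mercaptoethanol, 0.05% CHAPS; 25nM Ub-CHOP2 plus 25nM reporter substrate added, fluorescence (Ex485/Em531) read after 60min.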
TbPFK ATP: Tb phosphofructokinase inhibition, orthogonal luminescence; Tb PFK enzyme, ATP depletion, Kinase-Glo Plus luminescence; AID 504636; hit rate 47% among 1,100; shares compounds with Tb PFK inh-1; Potency, µM (highest dose often 57.5 µM), without a hit: at the top dose inhibition; calls by dose curve; also: nearly all actives have a fitted effect of over 60% in size
Tb PFK inh-2: validation of T. brucei phosphofructokinase inhibitors; shares compounds with Tb PFK inh-1; purified T. brucei PFK, ADP-Glo luminescence, 45 min; Potency, µM (top dose mostly 57.5 µM), without a hit: at the highest dose activity change, negative = inhibition, most hits filed as inhibitors; hit rate 41% among 1,100; AID 504637;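 also: plate controls were full PFK enzyme control for no effect and no enzyme control for full effect; nearly all actives have a fitted effect of over 60% in size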
Numbers without * were called inactive; i = inactive; ? = inconclusive; · = no result shown. Unless noted, calls follow the shape of the dose curve; as a rule, active = well fitted curve in the direction sought with a large enough effect; inconclusive = small, poorly fitted or top-dose-only effect, or another doubt; inactive = no such curve, though single readings can be large; an effect the other way counts as inactive or inconclusive. Potency is read from the fitted curve at half-maximal effect.

SMILES	GCN5L2 inh	GLS inhibitor	PGK inhibitor	Tb PFK inh-1	USP2a inh	TbPFK ATP	Tb PFK inh-2
O=[N+]([O-])c1ccc(Cc2ccncc2)cc1	-2%	?	2%	?	-10%	?	30µM*
O=C(Nc1ccncc1)Nc1ccc(F)c(Cl)c1	-8%	0%	7%	?	1%	?	?
CC/C(=N/Nc1cccc(Cl)c1)c1cnnc(SC)n1	-1%	7%	0%	?	4%	?	?
Nc1ncnc2c1ncn2[C@@H]1O[C@H](COP(=O)(O)OP(=O)(O)OP(=O)(O)O)[C@@H](O)[C@H]1O	-7%	18%	-11%	?	0%	-29%	?
Cc1nn(Cc2ccc(F)cc2)c(C)c1NC(=O)c1cc2ncc(Br)cn2n1	-4%	-29%	-16%	24µM*	1%	11µM*	24µM*
CCCC(=O)O[C@@H]1[C@@H](C)[C@@]2(O)[C@@H](C=C(CO)C[C@@]3(O)C(=O)C(C)=C[C@@H]23)[C@@H]2C(C)(C)[C@]12OC(=O)CCC	43%	·	·	·	·	·	·
N#Cc1ccc2ccn(CC(=O)NCc3ccccc3)c2c1	-7%	10%	-2%	?	0%	?	21µM*
NC(=O)CNC(=O)C1CCCc2c1[nH]c1ccc(Cl)cc21 (configuration not stated)	-15%	-8%	i	6µM*	2%	2.4µM*	3.4µM*
Cc1ccc(C)c(-n2sc3ccc(F)cc3c2=O)c1	3.5µM*	?	i	3µM*	2%	19µM*	17µM*
Clc1ccc2scc(CN3CCCCC3)c2c1	-2%	16%	-1%	?	3%	?	?
O=C(NCC(F)(F)F)c1ccc(S(=O)(=O)Nc2ccccc2N2CCCC2)cc1	2%	0%	i	?	-1%	-31%	?
Cc1cccc2c3c(ccc12)C1=C(C(=O)C3=O)[C@@H](C)CO1	-8%	·	·	·	·	·	·
COC(=O)C(O)(c1ccc(NC(=S)NC(=O)c2ccc(Cl)cc2Cl)cc1)C(F)(F)F (configuration not stated)	3%	8%	i	0%	2%	·	·
COC(=O)c1sccc1NC(=O)c1ccc(C#N)cc1	?	4%	-13%	-10%	1%	·	·
O=C(/C=C/c1ccc(Cl)cc1)N[C@@]12CCC(=O)[C@@H]3Oc4c(O)ccc5c4[C@@]31CCN(CC1CC1)C2C5	1%	·	·	·	·	·	·
C=CC[C@]1(O)CC[C@H]2[C@@H]3CCC4=CC(=O)CCC4=C3C=C[C@@]21C	-19%	·	·	·	·	·	·
COc1cc2c(cc1OC)[C@@H]1C(=O)c3ccc4oc(C(C)C)cc4c3OC1CO2 (some centres not stated)	-19%	·	·	·	·	·	·
NS(=O)(=O)c1cc(C(=O)OCC(=O)Nc2ccc3[nH]c(=O)[nH]c3c2)ccc1Cl	0%	-4%	0%	?	0%	·	·
Clc1cccc(N2CCNCC2)c1	-12%	0%	-9%	-17%	-1%	·	·
CC(=O)c1c(O)n(-c2cccc(Cl)c2)c(=O)[nH]c1=O (tested in a mixture with another compound)	-3%	7%	2%	1%	11%	·	·
O=C(NC(=S)Nc1ccccc1C(=O)O)c1ccc2ccccc2c1	?	-8%	-3%	?	1%	-24%	?
CC(=O)C1=C(O)[C@@H]2[C@@H]3c4c[nH]c5cccc(c45)C[C@@H]3C(C)(C)N2C1=O	-6%	·	·	·	·	·	·
N#Cc1cc2c(nc1SCC(=O)Nc1ccc(Cl)cc1)C1CCN2CC1	-14%	9%	5%	0%	-1%	·	·
O=c1cccc2n1CC1CC2CN2CCCCC12 (configuration not stated)	0%	·	·	·	·	·	·
CCN(CC)c1ccc(/C=C/[N+](=O)[O-])cc1	-6%	3%	-5%	-10%	1%	·	·
SMILES	GCN5L2 inh	GLS inhibitor	PGK inhibitor	Tb PFK inh-1	USP2a inh	TbPFK ATP	Tb PFK inh-2
O=C(COC(=O)Cc1ccc(Cl)c(Cl)c1)Nc1ccc2[nH]c(=O)[nH]c2c1	-5%	1%	-8%	21µM*	0%	?	13µM*
CC(=NCCN1CCCCC1)c1c(O)n(-c2ccccc2)c(=O)[nH]c1=O	0%	4%	-8%	-5%	-1%	·	·
O=C(N/N=C/c1ccncc1)c1ccc(NC(=O)c2cccc(Cl)c2)cc1	-25%	0%	-10%	?	-22%	-28%	?
CCC(=O)c1cn(Cc2ccc(C#N)cc2)c2ccccc12	1%	-1%	7%	-2%	5%	·	·
O=c1[nH]c2sccc2c2ccccc12	-15%	·	·	·	·	·	·
Brc1cccc(OCCn2ccnc2)c1	-7%	-2%	-1%	21µM*	-4%	12µM*	13µM*
COC(=O)N1CCN(c2ccc(Cl)c(Cl)c2)CC1	-6%	11%	-1%	30µM*	-2%	24µM*	30µM*
O=C(/C=C1\C(=O)Nc2ccccc21)/C=C1\C(=O)Nc2ccccc21	-18%	9%	8%	?	6%	1.7µM*	4.8µM*
CC(N)C(O)c1ccc(O)c(O)c1 (configuration not stated)	10%	·	·	·	·	·	·
COc1ccc(C(=O)OCC(=O)NCc2ccco2)cc1OC	-19%	-15%	-28%	?	-2%	?	?
O=C(COC(=O)Cc1c(Cl)cccc1Cl)Nc1ccc2[nH]c(=O)[nH]c2c1	-1%	3%	9%	?	1%	?	?

Screening data as filed in PubChem BioAssay.
